BoNT F protease = blocks Botulinum neurotoxin F light chain protease | Multiplex microsphere protease cleavage assay, flow cytometry | inhibition, % at 10 µM | hit rate 0.22% among 360,000; in the data active means inhibition above about 35%, passing the limit was not always enough; inconclusive means no clear call, values can overlap the other calls; further: plate controls were buffer without enzyme for full effect and enzyme alone for no effect
Autofluor counter = counter-screen for toxin protease inhibitors: compound fluorescence; compound autofluorescence counterscreen, microsphere flow cytometry; hits give high values; fluorescence intensity (concentration not given with the values); hit rate 3.1% among 360,000; in the data active means fluorescence intensity above about 16000; inconclusive means no clear call, values can overlap the other calls
Anthrax LF inh2 = inhibitors of Bacillus anthracis lethal factor protease | P15917 | multiplex microsphere protease cleavage assay, LF | inhibition, % at 10 µM | hit rate 0.12% among 360,000 | AID 588501; further: plate controls were buffer without enzyme for full effect and enzyme alone for no effect
BoNT A protease = BoNT A light chain protease inhibition | hit rate 0.17% among 360,000 | AID 588499 | multiplex microsphere protease substrate cleavage, flow cytometry | inhibition, % at 10 µM; further: plate controls were buffer without enzyme for full effect and enzyme alone for no effect
* hit, by the source's call; ? = inconclusive. An excerpt weighted towards active compounds, which were near 3.5% of everything screened. Unless noted, no stated cut-off is given here; in the data, active means inhibition above about 30%; inconclusive means no clear call, values can overlap the other calls; inactive means below that.

SMILES	BoNT F protease	Autofluor counter	Anthrax LF inh2	BoNT A protease
O=C(CCN1CCN(Cc2ccccc2)CC1)Nc1ccc(OCc2ccccc2)cc1	-4	17367*	-4	-2
CCc1nnc2sc(-c3cc(-c4ccccc4)nc4ccccc34)nn12	1	19922*	-1	0
N#Cc1ccc(CSc2nnc(-c3ccccc3)n2Cc2ccco2)cc1	-2	24109*	-2	?
CN(Cc1ccccc1NCC(=O)Nc1ccccc1C#N)C1CCCCC1	2	3270	-4	0
CCOC(=O)/C(C(N)=NCCCO)=C(/O)c1ccccc1	-5	7115	1	1
CC(/C=N/Nc1nnc(C)c(=O)[nH]1)=C\c1ccccc1	2	10429	-2	0
CCCc1[nH]nc2c1C(c1ccc(OC(=O)N3CCOCC3)cc1)C(C#N)=C(N)O2 (stereo not given)	-9	9715	0	-1
Cc1ccc(SCc2cc(=O)[nH]c(/N=C(\N)Nc3ccc(C)c(C)c3)n2)cc1	-8	25207*	-1	-3
Cc1snc(S(=O)(=O)Cc2ccccc2Cl)c1C#N	-1	21018*	-3	-1
COC(=O)c1cn(N(C)c2ncc(C(F)(F)F)cc2Cl)c(=O)c2ccccc12	3	2383	-4	-1
COc1ccc(CCN(C)C(=O)CNC(=O)Cc2cccc3ccccc23)cc1OC	-6	5276	-3	1
Cn1c(=O)c2c([nH]c(OCc3ccc(Cl)cc3Cl)[n+]2Cc2ccc(F)cc2)n(C)c1=O	?	4135	1	-2
O=C(CNS(=O)(=O)c1ccccc1)OCC(=O)c1ccc(OC(=O)c2ccccc2)cc1	7	21032*	0	?
CCSc1nnc(NC(=O)CSc2nnc(C)c(=O)n2N)s1	-1	3721	-6	0
O=C(O)CSc1nc2c(c(=O)[nH]1)CCCC2	-9	24867*	-2	-8
O=C(COc1cccc(C(F)(F)F)c1)NCCCN1CCCC1=O	0	16354*	3	?
CCOC(=O)c1[nH]c(C)c(C(=O)N2CCN(c3cccc(Cl)c3)CC2)c1C	1	19964*	0	2
Cc1ccc(-n2c(SCC(=O)NCc3ccco3)nnc2-c2cccnc2)c(C)c1	1	22964*	2	1
COc1ccc(C2=NS(=O)(=O)N(C)C(C(=O)NCc3ccccn3)=C2)cc1OC	-3	5902	-7	0
COc1ccc(C2=Nn3c(nnc3-c3ccc(OC)cc3)SC2)cc1	-6	11951	-8	-3
Cc1cc(/C(N)=N/OC(=O)Nc2ccc(Cl)cc2)no1	?	3849	-16	-5
CC(=O)N1CCc2[nH]c3ccccc3c2C1	-5	17082*	-3	-2
O=C(Nc1cccnc1)Nc1ccc(F)c(Cl)c1	0	23140*	-1	?
O=C(Oc1coc(CSc2nnc(NC(=O)C3CC3)s2)cc1=O)c1c(F)cccc1F	-4	3946	-5	48*
Cc1c(O[C@@H]2O[C@H](CO)[C@@H](O)[C@H](O)[C@H]2O)ccc2c1oc(=O)c1ccccc12	35*	3855	-2	3
SMILES	BoNT F protease	Autofluor counter	Anthrax LF inh2	BoNT A protease
O=C(CNC(=O)C1CCCCC1)NNC(=O)c1ccccc1Br	4	4339	-3	-1
COC(=O)c1ccc(NC(=O)CSc2nnc(-c3cccnc3)o2)cc1	-11	5393	-2	3
CS(=O)(=O)Nc1ccccc1C(=O)OCC(=O)N1CCC(c2ccccc2)=N1	-4	4112	2	0
Cc1cc(C(=O)N(C)Cc2ccc(Br)cc2)no1	-8	3426	-4	-2
COc1cccc(CNS(=O)(=O)c2ccc3c(c2)oc(=O)n3C)c1	14	4192	-2	2
Cc1nnc(-c2cccc(Br)c2)c2cn(-c3ccccc3Cl)nc12	14	26146*	-14	2
CC1(C(=O)NS(=O)(=O)c2cccc(F)c2)CCN1C(=O)Cc1cccc2ccccc12 (stereo not given)	-16	3285	-15	-1
CCOC(=O)C1=C(c2ccccc2)N=c2sc(=Cc3cc(OC)c(OC)c(OC)c3)c(=O)n2C1c1cccs1 (stereo not given)	18	3180	37*	32*
COc1ccc(/C(C)=C2/SC(=S)N(CCC(=O)O)C2=O)cc1	2	19144*	1	?
O=C(CSc1ncn(-c2ccccc2)n1)N1CCc2ccccc21	-8	4546	0	1
CCCCC(=O)Nc1cccc(NC(=O)c2ccc(Br)o2)c1	-2	16352*	-4	0
COc1ccc(CSc2nnc(SCc3ccc([N+](=O)[O-])cc3)s2)cc1	-3	23671*	0	1
Cc1ccc(C)c(NC(=S)NNC(=O)c2ccc(Br)o2)c1	-5	21935*	0	-5
Cc1ccc2cc(CN(CCCN3CCOCC3)C(=O)NC3CCCCC3)c(=O)[nH]c2c1C	-2	6409	-8	0
Cc1cccc(C(=O)N[C@H](C(=O)NCCc2ccc(Cl)cc2)C(C)C)c1	15	3021	-4	-1
CCCCC(=O)C1C(=O)NC(=O)NC1=O	3	19202*	-3	2
COc1cccc(-c2[nH]nc3c2C(c2ccoc2)C(C#N)=C(N)O3)c1 (stereo not given)	2	21204*	0	?
CC(=O)c1cccc(NC(=O)NC2CC(=O)N(c3ccc4c(c3)OCCO4)C2)c1 (stereo not given)	12	4829	-2	0
CC(NC(=O)NC12CC3CC(CC(C3)C1)C2)C1CCCO1 (stereo not given)	6	21432*	0	?
CC(C)Sc1nnc([C@@H](N)Cc2c[nH]c3ccccc23)o1	2	18809*	-5	?
CCC(=O)Nc1cccc(NC(=O)c2ccc(C)c([N+](=O)[O-])c2)c1	0	10494	0	0
Cc1occc1-c1nnc(SCC(=O)Nc2ccccc2-c2ccccc2)n1C	16	4873	2	1
COc1ccc(NC(=O)CNC(=O)c2cccs2)cc1Cl	6	4344	7	1
O=C(Nc1nc2c(Br)cccc2s1)C1CC1	6	5355	-7	0
CCCC(=O)Nc1nc2ccc(OC)cc2s1	-7	6001	-4	-1
SMILES	BoNT F protease	Autofluor counter	Anthrax LF inh2	BoNT A protease
CC(C)C(=O)c1cc2c(cc1NC(=O)c1ccccc1)OCCO2	-3	23685*	-2	?
Cc1ccc(C(=O)Nc2ccccc2OC(F)F)cc1	-2	23774*	-7	?
O=C1CCc2cc(S(=O)(=O)N3CCN(c4cccc(Cl)c4)CC3)ccc2N1	10	17938*	3	11
COc1cccc(CNc2cccc3cccnc23)c1O	-10	16704*	-8	-3
Cc1ccc(C(=O)Nc2ccc(N3CCOCC3)nc2)cc1	-3	9361	-12	0
CCOc1ccc2nc(NC(=O)C3(C)CC3(Br)Br)sc2c1 (stereo not given)	?	3937	36*	-2
C=C(C)c1cccc(C(C)(C)NC(=O)NCc2ccc(OC)c(OC)c2)c1	-2	23352*	-4	0
O=C1C(=O)N(c2cccc(Cl)c2)C(c2ccccc2[N+](=O)[O-])/C1=C(\O)c1ccccc1 (stereo not given)	0	21218*	0	-2
Cn1c(=O)c2c(ncn2CC(=O)N(Cc2ccccc2)c2ccccn2)n(C)c1=O	-2	23173*	0	0
FC(F)(F)/C(=N\P(=S)(N1CCOCC1)N1CCOCC1)N1CCOCC1	13	17852*	-9	?

Compound activity as filed in PubChem.
